# Source: PubChem BioAssay (EPA / NIEHS)
# Records with an inconclusive call do not appear. Active and inactive are the calls of the source. Rule for the calls, unless noted: active = hit-call score of the fitted dose curve at least 0.9, where 1 is the maximum; inconclusive = response in the unintended direction; inactive = score below 0.9.
# Key:
# [1] = molecular target: Glucocorticoid receptor (Homo sapiens) (UniProt P04150); test: NVS_NR_hGR: NovaScreen (NVS) Nuclear Receptor Binding Assay for human Glucocorticoid Receptor (GR) (AID 2283363);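 for AC50: activity is loss of specific radioligand binding signal relative to DMSO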
# Chain of Glucocorticoid receptor (Homo sapiens) (P04150 whole entry, looked up): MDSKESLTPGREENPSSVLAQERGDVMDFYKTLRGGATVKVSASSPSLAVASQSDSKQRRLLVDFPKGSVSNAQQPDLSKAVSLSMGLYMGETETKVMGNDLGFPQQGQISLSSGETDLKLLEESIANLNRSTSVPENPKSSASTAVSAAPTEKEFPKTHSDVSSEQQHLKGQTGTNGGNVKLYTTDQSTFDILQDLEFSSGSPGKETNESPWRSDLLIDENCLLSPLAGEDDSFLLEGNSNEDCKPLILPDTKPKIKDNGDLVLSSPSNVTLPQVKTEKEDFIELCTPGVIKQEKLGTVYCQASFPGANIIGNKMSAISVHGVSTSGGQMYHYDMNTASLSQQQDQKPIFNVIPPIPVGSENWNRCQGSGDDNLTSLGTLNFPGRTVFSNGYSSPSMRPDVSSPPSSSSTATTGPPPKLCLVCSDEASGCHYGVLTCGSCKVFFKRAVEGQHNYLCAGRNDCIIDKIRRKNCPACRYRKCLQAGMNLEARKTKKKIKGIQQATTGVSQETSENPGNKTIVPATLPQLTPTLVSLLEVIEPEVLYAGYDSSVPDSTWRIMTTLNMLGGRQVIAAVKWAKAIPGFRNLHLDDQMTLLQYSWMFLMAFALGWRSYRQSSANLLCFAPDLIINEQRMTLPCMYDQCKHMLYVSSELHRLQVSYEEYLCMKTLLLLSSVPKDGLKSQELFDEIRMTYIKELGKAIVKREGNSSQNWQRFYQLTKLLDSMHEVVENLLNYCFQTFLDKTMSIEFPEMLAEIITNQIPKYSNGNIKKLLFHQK
# How it was run: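 Compounds first tested in duplicate at 25 uM, actives followed up in concentration series. Binding to extracted GR protein measured as competitive radioligand displacement, filter scintillation read 16 h post-dosing, normalised to DMSO.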
# [2] = molecular target: guinea pig Sigma Receptor, Non-selective Binding, SIGMAR1 (gene 100135589) (UniProt Q60492); test: NVS_OR_gSIGMA_NonSelective: NovaScreen (NVS) Nuclear Receptor Binding Assay for guinea pig Sigma Receptor, Non-selective Binding (AID 2283367)
# Chain of guinea pig Sigma Receptor, Non-selective Binding, SIGMAR1 (gene 100135589) (Q60492 whole entry, looked up): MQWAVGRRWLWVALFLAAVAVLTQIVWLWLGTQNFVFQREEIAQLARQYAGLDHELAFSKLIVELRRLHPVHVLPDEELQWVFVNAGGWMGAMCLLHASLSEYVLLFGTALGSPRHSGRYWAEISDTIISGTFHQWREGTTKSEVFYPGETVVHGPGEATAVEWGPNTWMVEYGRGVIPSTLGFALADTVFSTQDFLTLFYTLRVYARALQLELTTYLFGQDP
# How it was run: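 Guinea pig brain membrane sigma sites were labelled with a radioligand, and bound radioactivity was counted after filtration 1 h post-dose. Compounds were screened at 25 uM in duplicate, then retested as concentration series when active.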
# [3] = molecular target: human Dopamine Transporter (DAT), SLC6A3 (gene 6531) (UniProt Q01959); test: NVS_TR_hDAT: NovaScreen (NVS) Transporter Assay for human Dopamine Transporter (DAT) (AID 2283374);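 note: activity means loss of bound radioligand signal relative to DMSO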
# Chain of human Dopamine Transporter (DAT), SLC6A3 (gene 6531) (Q01959 whole entry, looked up): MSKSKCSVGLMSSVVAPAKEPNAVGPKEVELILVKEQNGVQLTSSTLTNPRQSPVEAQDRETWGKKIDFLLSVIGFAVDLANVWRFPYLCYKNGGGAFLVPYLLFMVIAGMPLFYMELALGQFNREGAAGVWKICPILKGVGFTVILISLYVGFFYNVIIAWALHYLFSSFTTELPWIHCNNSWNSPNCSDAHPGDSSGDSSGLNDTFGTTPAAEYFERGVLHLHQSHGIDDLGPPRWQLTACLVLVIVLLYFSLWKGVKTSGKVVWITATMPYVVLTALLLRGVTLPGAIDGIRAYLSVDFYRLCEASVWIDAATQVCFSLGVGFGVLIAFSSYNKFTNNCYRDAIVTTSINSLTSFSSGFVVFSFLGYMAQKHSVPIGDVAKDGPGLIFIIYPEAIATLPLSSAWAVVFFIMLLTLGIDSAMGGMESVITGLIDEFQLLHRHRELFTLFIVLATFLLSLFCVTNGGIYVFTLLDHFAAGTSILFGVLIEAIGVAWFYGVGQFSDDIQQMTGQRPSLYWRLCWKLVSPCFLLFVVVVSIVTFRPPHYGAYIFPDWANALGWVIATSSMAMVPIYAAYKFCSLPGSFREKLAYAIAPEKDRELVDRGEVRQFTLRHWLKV
# How it was run: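 Duplicate single-point screening at 25 uM preceded concentration-series follow-up of actives. Binding was measured by competitive displacement of a radioligand from DAT protein, filter-counted by scintillation 1 h after dosing. Decrease relative to DMSO taken as activity.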
# [4] = molecular target: Bile acid receptor (Homo sapiens) (UniProt Q96RI1); test: OT_FXR_FXRSRC1_0480: Odyssey Thera (OT) 8-hour HEK293T Protein-Complementation Assay for Farnesoid X receptor/SRC-1 Co-activator (AID 2283383)
# Chain of Bile acid receptor (Homo sapiens) (Q96RI1 whole entry, looked up, the tested form may be a part): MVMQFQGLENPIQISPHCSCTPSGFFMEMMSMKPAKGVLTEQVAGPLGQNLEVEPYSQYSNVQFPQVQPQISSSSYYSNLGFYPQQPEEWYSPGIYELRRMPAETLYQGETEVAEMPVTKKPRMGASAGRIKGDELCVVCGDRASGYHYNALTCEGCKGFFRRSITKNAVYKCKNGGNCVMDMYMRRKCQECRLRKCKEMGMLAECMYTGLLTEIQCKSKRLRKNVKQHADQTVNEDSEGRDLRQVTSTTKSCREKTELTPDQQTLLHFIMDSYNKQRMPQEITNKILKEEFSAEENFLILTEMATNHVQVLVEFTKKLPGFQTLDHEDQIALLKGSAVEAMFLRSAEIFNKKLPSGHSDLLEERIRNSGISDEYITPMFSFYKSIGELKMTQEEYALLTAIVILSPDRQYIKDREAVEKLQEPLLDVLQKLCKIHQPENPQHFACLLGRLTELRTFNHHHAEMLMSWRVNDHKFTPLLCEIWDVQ
# How it was run: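 PCA, HEK293T, 8 h compound exposure; FXR–SRC-1 binding reconstitutes split reporter; fluorescence intensity; positive-direction fit vs DMSO.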
# [5] = molecular target: Peroxisome proliferator-activated receptor gamma (Homo sapiens) (UniProt P37231); test: NVS_NR_hPPARg: NovaScreen (NVS) Nuclear Receptor Binding Assay for human Peroxisome Proliferator-activated Receptor gamma (PPARg) (AID 2283370)
# Chain of Peroxisome proliferator-activated receptor gamma (Homo sapiens) (P37231 whole entry, looked up): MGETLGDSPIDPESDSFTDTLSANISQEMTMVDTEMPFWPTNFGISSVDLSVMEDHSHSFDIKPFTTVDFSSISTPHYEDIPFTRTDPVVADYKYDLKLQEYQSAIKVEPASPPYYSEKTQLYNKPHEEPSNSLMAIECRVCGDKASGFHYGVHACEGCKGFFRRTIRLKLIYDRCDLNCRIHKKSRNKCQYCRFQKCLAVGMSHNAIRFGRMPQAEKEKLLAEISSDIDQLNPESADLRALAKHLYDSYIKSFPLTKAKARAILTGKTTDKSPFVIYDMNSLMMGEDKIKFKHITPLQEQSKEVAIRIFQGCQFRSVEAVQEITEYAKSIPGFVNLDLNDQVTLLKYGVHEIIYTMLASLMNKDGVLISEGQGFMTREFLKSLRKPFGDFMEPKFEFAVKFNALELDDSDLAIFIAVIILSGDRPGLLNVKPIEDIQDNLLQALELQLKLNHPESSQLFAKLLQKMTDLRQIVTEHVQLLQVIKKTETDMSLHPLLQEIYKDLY
# How it was run: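 Extracted receptor protein, cell-free; compound incubated 2 h then fluorescence polarization read. Baseline: DMSO. Actives from 25 uM duplicate screen re-run across concentrations.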
# [6] = molecular target: Bile acid receptor (Homo sapiens) (UniProt Q96RI1); test: OT_FXR_FXRSRC1_1440: Odyssey Thera (OT) 24-hour HEK293T Protein-Complementation Assay for Farnesoid X receptor/SRC-1 Co-activator (AID 2283384)
# How it was run: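 Measures ligand-driven FXR–SRC-1 co-activator recruitment in HEK293T via fragment complementation, fluorescence intensity at 24 h. DMSO served as negative control and baseline for gain-of-signal fitting.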
# [7] = test system: guinea pig Dopamine Transporter (DAT), gene 100714898; test: NVS_TR_gDAT: NovaScreen (NVS) Transporter Assay for guinea pig Dopamine Transporter (DAT) (AID 2283369);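 note: active compounds lower bound radioligand signal relative to DMSO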
# How it was run: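 Primary pass: duplicate wells at 25 uM, threshold e.g. 30% inhibition. Follow-up: singleton concentration-response, highest 50 uM. Radioligand binding on guinea pig striatal membranes, 2 h, filtration scintillation detection.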
# [8] = molecular target: human Serotonin Transporter (SERT), SLC6A4 (gene 6532) (UniProt P31645); test: NVS_TR_hSERT: NovaScreen (NVS) Transporter Assay for human Serotonin Transporter (SERT) (AID 2283372)
# How it was run: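 Human platelet membrane preparation; displacement of radioligand from serotonin transporter measured after 1 h by filtration and scintillation counting. Single 25 uM duplicate screen, then concentration series for actives, with DMSO as negative baseline.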
# [9] = molecular target: rat Serotonin Transporter (SERT), Slc6a4 (gene 25553) (UniProt P31652); test: NVS_TR_rSERT: NovaScreen (NVS) Transporter Assay for rat Serotonin Transporter (SERT) (AID 2283375)
# How it was run: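 Using rat forebrain membrane SERT, test chemicals compete with a radioligand for 1 hour, and bound counts are taken by filter-based scintillation. Screening starts at 25 uM in duplicate, followed by concentration series for actives.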
# [10] = molecular target: Agonist Androgen Response Element (ARE), AR (gene 367) (UniProt P10275); test: OT_AR_ARELUC_AG_1440: Odyssey Thera (OT) 24-hour CHO-K1 Luciferase Assay for Agonist Androgen Response Element (ARE) (AID 2283379)
# Chain of Agonist Androgen Response Element (ARE), AR (gene 367) (P10275 whole entry, looked up): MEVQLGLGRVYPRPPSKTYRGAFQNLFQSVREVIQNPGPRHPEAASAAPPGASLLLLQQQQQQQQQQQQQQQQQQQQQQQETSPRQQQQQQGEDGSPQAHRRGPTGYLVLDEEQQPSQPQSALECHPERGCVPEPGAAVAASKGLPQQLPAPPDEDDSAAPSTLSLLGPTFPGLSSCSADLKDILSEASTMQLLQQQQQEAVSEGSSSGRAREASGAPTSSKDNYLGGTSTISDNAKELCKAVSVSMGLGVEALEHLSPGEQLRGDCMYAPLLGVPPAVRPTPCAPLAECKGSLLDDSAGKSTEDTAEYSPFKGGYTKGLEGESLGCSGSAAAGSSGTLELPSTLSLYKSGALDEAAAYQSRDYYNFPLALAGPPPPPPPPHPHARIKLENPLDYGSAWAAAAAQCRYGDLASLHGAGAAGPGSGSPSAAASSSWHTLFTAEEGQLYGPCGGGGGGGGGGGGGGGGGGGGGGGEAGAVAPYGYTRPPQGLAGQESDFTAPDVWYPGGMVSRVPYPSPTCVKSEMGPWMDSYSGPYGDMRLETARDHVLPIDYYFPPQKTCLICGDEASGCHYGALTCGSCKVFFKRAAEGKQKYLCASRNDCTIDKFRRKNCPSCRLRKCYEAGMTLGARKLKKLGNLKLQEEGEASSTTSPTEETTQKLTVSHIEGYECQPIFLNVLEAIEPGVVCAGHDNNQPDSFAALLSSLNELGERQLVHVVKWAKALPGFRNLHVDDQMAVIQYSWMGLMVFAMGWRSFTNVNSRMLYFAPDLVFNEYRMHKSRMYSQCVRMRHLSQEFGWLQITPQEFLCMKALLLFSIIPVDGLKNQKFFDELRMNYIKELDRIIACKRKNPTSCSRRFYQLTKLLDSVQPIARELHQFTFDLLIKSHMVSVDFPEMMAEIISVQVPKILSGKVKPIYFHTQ
# How it was run: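 Readout: luciferase bioluminescence from CHO-K1 ARE-luc cells, measured 24 h post-dosing; agonism = increased mean luminescence vs DMSO controls, fitted in positive direction.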
# [11] = molecular target: Estrogen receptor (Homo sapiens) (UniProt P03372); test: OT_ERa_GFPERaERE_0480: Odyssey Thera (OT) 8-hour HeLa Transcription Induction Assay for Estrogen Receptor (AID 2283381; active = hit-call score of the fitted dose curve at least 0.9, where 1 is the maximum; inactive = score below 0.9)
# Chain of Estrogen receptor (Homo sapiens) (P03372 whole entry, looked up): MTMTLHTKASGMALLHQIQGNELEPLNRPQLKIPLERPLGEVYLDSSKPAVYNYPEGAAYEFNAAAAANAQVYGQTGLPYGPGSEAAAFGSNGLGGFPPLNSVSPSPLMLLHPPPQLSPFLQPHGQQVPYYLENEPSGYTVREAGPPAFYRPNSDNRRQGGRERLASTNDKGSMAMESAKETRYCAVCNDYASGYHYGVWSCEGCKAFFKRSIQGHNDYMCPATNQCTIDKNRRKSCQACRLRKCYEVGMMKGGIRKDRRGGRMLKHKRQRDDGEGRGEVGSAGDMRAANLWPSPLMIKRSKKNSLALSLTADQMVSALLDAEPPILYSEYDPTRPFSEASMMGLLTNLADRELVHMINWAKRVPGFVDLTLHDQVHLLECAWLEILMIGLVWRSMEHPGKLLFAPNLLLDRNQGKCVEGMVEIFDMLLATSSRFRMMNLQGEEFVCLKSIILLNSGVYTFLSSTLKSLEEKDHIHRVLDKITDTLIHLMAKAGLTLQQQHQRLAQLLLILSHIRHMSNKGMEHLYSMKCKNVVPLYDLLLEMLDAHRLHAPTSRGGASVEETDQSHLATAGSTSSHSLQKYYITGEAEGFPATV
# How it was run: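 Human cervical HeLa cells were treated for 8 hours, after which ERE-driven GFP induction was measured by fluorescence microscopy; increases over DMSO baseline defined activity.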
# [12] = molecular target: Estrogen receptor (Homo sapiens) (UniProt P03372); test: OT_ERa_GFPERaERE_0120: Odyssey Thera (OT) 2-hour HeLa Transcription Induction Assay for Estrogen Receptor (AID 2283382)
# How it was run: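 Cells (human cervical HeLa) receive compound, incubate 2 hours, then are imaged for fluorescent reporter induction. Images are quantified by high content analysis, and activity is fitted as gain of signal against DMSO.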
# [13] = test system: rat Norepinephrine Transporter (NET), gene 83511; test: NVS_TR_rNET: NovaScreen (NVS) Transporter Assay for rat Norepinephrine Transporter (NET) (AID 2283373)
# How it was run: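 Competitive radioligand displacement at the rat NET using forebrain membrane preparations, 1 h incubation, filter-based scintillation readout. Primary testing in duplicate at a single 25 uM concentration; confirmed actives retested across concentrations.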
# [14] = molecular target: Norway rat Vesicular Monoamine Transporter (VMAT2), neurotransmitter transporter, Slc18a2 (gene 25549) (UniProt Q01827); test: NVS_TR_rVMAT2: NovaScreen (NVS) Transporter Assay for Norway rat Vesicular Monoamine Transporter (VMAT2), neurotransmitter transporter (AID 2283376);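 note: actives lower the bound radioligand signal below the DMSO level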
# How it was run: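 Using rat forebrain membranes, specific radioligand binding to VMAT2 was measured by filtration and scintillation counting after 1 hour. Chemicals screened at 25 uM in duplicate, actives retested in concentration series, DMSO baseline.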
# [15] = molecular target: human Norepinephrine Transporter (NET), SLC6A2 (gene 6530) (UniProt P23975); test: NVS_TR_hNET: NovaScreen (NVS) Transporter Assay for human Norepinephrine Transporter (NET) (AID 2283377);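 note: cell-free membrane protein extracted from CHO cells expressing human NET; displacement of radioligand from human NET seen as loss of scintillation signal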
# How it was run: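 Single-concentration duplicate screen at 25 uM, then concentration-response for actives; displacement of specific radioligand from human NET in CHO membrane extracts, filter-based scintillation detection at 1 h relative to DMSO.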
# [16] = molecular target: Estrogen receptor beta (Homo sapiens) (UniProt Q92731); test: OT_ER_ERbERb_1440: Odyssey Thera (OT) 24-hour HEK293T Protein-Complementation Assay for Estrogen Receptor-beta/-beta Homodimer (AID 2283380);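 note: fluorescence gain from ER beta LBD homodimer complementation read by laser scanning cytometry; scored as signal increase over DMSO baseline for both agonists and antagonists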
# Chain of Estrogen receptor beta (Homo sapiens) (Q92731 whole entry, looked up, the tested form may be a part): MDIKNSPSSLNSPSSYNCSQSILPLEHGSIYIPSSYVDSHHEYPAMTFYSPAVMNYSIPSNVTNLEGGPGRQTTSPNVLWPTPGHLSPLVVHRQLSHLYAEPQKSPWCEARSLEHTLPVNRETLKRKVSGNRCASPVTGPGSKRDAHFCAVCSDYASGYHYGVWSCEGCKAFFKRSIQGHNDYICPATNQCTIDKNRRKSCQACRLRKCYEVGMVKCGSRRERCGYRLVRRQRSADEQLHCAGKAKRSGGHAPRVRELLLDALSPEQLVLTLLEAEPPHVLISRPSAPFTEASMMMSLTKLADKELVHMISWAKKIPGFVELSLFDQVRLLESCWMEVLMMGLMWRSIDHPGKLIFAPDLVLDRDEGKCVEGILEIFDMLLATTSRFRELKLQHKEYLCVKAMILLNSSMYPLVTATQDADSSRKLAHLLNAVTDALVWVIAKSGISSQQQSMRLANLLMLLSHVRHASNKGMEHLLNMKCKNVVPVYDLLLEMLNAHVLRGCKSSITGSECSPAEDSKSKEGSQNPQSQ
# How it was run: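 Fluorescence increase, nuclear for agonists or whole-cell for antagonists, relative to DMSO vehicle, quantified by laser scanning cytometer after fixation and Draq5 staining. Readout from 24 h treatment of HEK293T cells carrying complementation-paired ER beta LBD (aa 310-547).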
smiles,measurement,setting,value
FC(F)C(F)(F)OCC(Cn1cncn1)c1ccc(Cl)cc1Cl (stereo not given),AC50,[1],8.87 µM (active)
same,AC50,[2],16.5 µM (active)
same,AC50,[3],7.59 µM (active)
same,outcome,[4],inactive
CCOC(=O)CC(SP(=O)(OC)OC)C(=O)OCC (stereo not given),outcome,[2],inactive
same,outcome,[5],inactive
same,outcome,[4],inactive
same,outcome,[6],inactive
CCC(CC)Nc1c([N+](=O)[O-])cc(C)c(C)c1[N+](=O)[O-],outcome,[1],inactive
same,outcome,[5],inactive
same,AC50,[4],43.3 µM (active)
same,AC50,[6],71.7 µM (active)
Nc1c(Cl)cc([N+](=O)[O-])cc1Cl,outcome,[7],inactive
same,outcome,[5],inactive
same,outcome,[8],inactive
same,AC50,[3],25 µM (active)
same,AC50,[9],3.3 µM (active)
same,outcome,[10],inactive
same,outcome,[11],inactive
same,outcome,[12],inactive
same,outcome,[4],inactive
CCOP(=S)(OCC)Oc1cc(C)nc(C(C)C)n1,outcome,[1],inactive
O=c1ccc(=O)[nH][nH]1,outcome,[10],inactive
same,outcome,[4],inactive
CC(=NC#N)N(C)Cc1ccc(Cl)nc1,outcome,[5],inactive
Cc1cc(C2CC2)nc(Nc2ccccc2)n1,AC50,[13],5.69 µM (active)
same,outcome,[14],inactive
same,AC50,[15],3.82 µM (active)
same,outcome,[11],inactive
same,outcome,[12],inactive
same,AC50,[4],20.4 µM (active)
same,outcome,[6],inactive
CCOP(=O)(OCC)Oc1cc(C)nc(C(C)C)n1,outcome,[5],inactive
same,outcome,[4],inactive
same,outcome,[6],inactive
CCCCOC(=O)[C@@H](C)Oc1ccc(Oc2ccc(C#N)cc2F)cc1,outcome,[3],inactive
same,outcome,[16],inactive
same,outcome,[11],inactive
same,outcome,[12],inactive
CCCSP(=O)(OCC)Oc1ccc(Br)cc1Cl (stereo not given),AC50,[4],25 µM (active)
same,outcome,[6],inactive
CN1COCN(Cc2cnc(Cl)s2)C1=N[N+](=O)[O-],outcome,[6],inactive
N#CSCSC#N,AC50,[4],11.4 µM (active)
CC(C)[C@H](C(=O)O[C@H](C#N)c1cccc(Oc2ccccc2)c1)c1ccc(Cl)cc1,outcome,[5],inactive
same,AC50,[3],16.2 µM (active)
CCC(=NOC/C=C/Cl)C1=C(O)CC(C2CCOCC2)CC1=O (stereo not given),outcome,[5],inactive
same,outcome,[16],inactive
CCOP(=S)(OCC)OC(Cl)C(Cl)(Cl)Cl (stereo not given),outcome,[5],inactive
CCCOc1nn(C(=O)NS(=O)(=O)c2ccccc2C(=O)OC)c(=O)n1C,outcome,[10],inactive
Nc1nc(N)nc(NC2CC2)n1,outcome,[6],inactive
